# Measurements as given in PubChem BioAssay (Tox21).
# Values without a mark were called inactive. Inconclusive results are not listed. Entries that show only a call come without a potency. Active and inactive are the calls of the source. Unless noted, the call rests on the fitted dose curve; in most records, active means well fitted curve in the direction sought with a large enough effect in the repeat runs; inconclusive means weak or mixed curves; inactive means no such curve, though single readings can be large; an effect the other way counts as inactive or inconclusive.
# Key:
# [1] = molecular target: Estrogen receptor beta (Homo sapiens) (UniProt Q92731); test: qHTS assay to identify small molecule agonists of the estrogen receptor beta (ER-beta) signaling pathway (AID 1259377; active means well fitted activation curve with a large enough effect in the signal ratio in the repeat runs, not every such curve was filed as active; the % refers to the signal ratio)
# Procedure, shortened: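 Reporter cells (HEK293T, ER-beta-UAS-bla) receive compounds or DMSO after a 6 hr pre-incubation. They then incubate 16 hr at 37C/5% CO2, and fluorescence from LiveBLAzer B/G substrate is measured after 2 hours at room temperature.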
# [2] = molecular target: Estrogen receptor beta (Homo sapiens) (UniProt Q92731); test: qHTS assay to identify small molecule antagonists of the estrogen receptor beta (ER-beta) signaling pathway (AID 1259378; active means well fitted inhibition curve with a large enough effect in the signal ratio in the repeat runs, not every such curve was filed as active; the % refers to the signal ratio)
# Procedure, shortened: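 ER-beta-UAS-bla HEK293T (GripTite) cells in 2% charcoal-stripped FBS medium were preincubated 6 hr at 37C, dosed with compound, then stimulated with 1 nM E2 (final) for 16 hr; beta-lactamase reporter read by B/G FRET fluorescence after 2 hr substrate loading.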
# [3] = qHTS assay to identify small molecule agonists of the androgen receptor (AR) signaling pathway in the presence of an antagonist - cell viability counter screen (AID 1259379); further: nearly all actives have a fitted effect of over 25% in size; further: potency means the concentration at half of the fitted maximal effect;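 on activity change, negative = cytotoxicity: MDA-kb2 human breast cancer cells carrying an MMTV luciferase reporter; series mostly up to about 92 µM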
# Procedure, shortened: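 Nilutamide-containing (3.0uM final) MDA-kb2 cultures, 3,000 cells/well, were treated with compounds across 15 concentrations. After 16 hr at 37C with no CO2, cell viability was determined by CellTiter-Fluor fluorescence in the luciferase assay wells.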
# [4] = qHTS assay to identify small molecule agonists of the estrogen receptor beta (ER-beta) signaling pathway - cell viability counter screen (AID 1259380); further: nearly all actives have a fitted effect of over 30% in size; further: potency means the concentration at half of the fitted maximal effect
# Procedure, shortened: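 Steps: plate ER-beta-UAS-bla HEK293T cells, rest 6 hr; add compounds in DMSO; incubate 16 hr at 37C, 5% CO2; add FRET substrate 2 hr; add CellTiter-Glo, wait 30 min at room temperature; read luminescence.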
# [5] = qHTS assay to identify small molecule antagonists of the estrogen receptor beta (ER-beta) signaling pathway - cell viability counter screen (AID 1259382); further: series mostly up to about 92 µM; nearly all actives have a fitted effect of over 55% in size
# Procedure, shortened: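 Viability is scored by CellTiter-Glo luminescence (30 min, room temperature) in ER-beta-UAS-bla HEK293T wells already read for reporter fluorescence. Compound exposure lasts 16 hr at 37C alongside 1nM 17-beta-estradiol in charcoal-stripped serum medium.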
# [6] = molecular target: Estrogen receptor (Homo sapiens) (UniProt P03372); test: qHTS assay to identify small molecule agonists of the estrogen receptor alpha (ER-alpha) signaling pathway in the presence of an antagonist (AID 1259383; calls by dose curve; further: top concentration of the series differs between compounds; nearly all actives have a fitted effect of over 15% in size)
# Procedure, shortened: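 Readout was ERE-driven luciferase luminescence in VM7Luc4E2 cells, which express full-length ER-alpha endogenously. Compounds were tested at 15 concentrations for 22hr alongside 10.0nM ICI-182,780 (final concentration).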
# [7] = qHTS assay to identify small molecule agonists or antagonists of the thyroid stimulating hormone receptor (TSHR) signaling pathway - wild type cell line counter screen (AID 1259384; calls by dose curve)
# Procedure, shortened: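 Wild-type HEK293 cells were plated 18 h at 37 C/5% CO2, pin-dosed with compound plus Ro20-1724 medium, held 30 min at room temperature, then given cAMP-d2 and anti-cAMP-cryptate; fluorescence was read after 1 h. Fifteen concentrations, triplicate.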
# [8] = qHTS assay to identify small molecule agonists of the estrogen receptor alpha (ER-alpha) signaling pathway in the presence of an antagonist - cell viability counter screen (AID 1259386);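 further: cells exposed to compounds for 22 h at 37 °C before the viability read; nearly all actives have a fitted effect of over 30% in size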; further: potency means the concentration at half of the fitted maximal effect; on activity change, negative = cytotoxicity: series mostly up to about 92 µM
# Procedure, shortened: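 In this counter screen, compound effects on VM7Luc4E2 viability were tested in the presence of the antagonist ICI-182,780 at 10.0nM final. Compounds were dosed at 15 concentrations, exposure lasted 22hr, and the CellTiter-Fluor signal was read.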
# [9] = molecular target: Thyrotropin receptor (Homo sapiens) (UniProt P16473); test: qHTS assay to identify small molecule antagonists of the thyroid stimulating hormone receptor (TSHR) signaling pathway (AID 1259385; calls by dose curve; further: nearly all actives have a fitted effect of over 20% in size)
# Procedure, shortened: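 TSHR-HEK293 cells were plated and held 18 h at 37C/5% CO2, then given compound plus Ro20-1724 and stimulated with TSH at 1.5 ng/mL final. After 30 min at room temperature, cAMP was detected with cAMP-d2/anti-cAMP-cryptate (1 h) by fluorescence.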
# [10] = molecular target: Androgen receptor (Homo sapiens) (UniProt P10275); test: qHTS assay to identify small molecule agonists of the androgen receptor (AR) signaling pathway in the presence of an antagonist (AID 1259381; calls by dose curve; further: nearly all actives have a fitted effect of over 15% in size)
# Procedure, shortened: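 Reporter-gene luminescence from MDA-kb2 cells exposed 16hr at 37C (0% CO2) to 15-point compound titrations with 3.0uM final nilutamide as AR antagonist.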
# Chain of Estrogen receptor (Homo sapiens) (P03372 whole entry, looked up): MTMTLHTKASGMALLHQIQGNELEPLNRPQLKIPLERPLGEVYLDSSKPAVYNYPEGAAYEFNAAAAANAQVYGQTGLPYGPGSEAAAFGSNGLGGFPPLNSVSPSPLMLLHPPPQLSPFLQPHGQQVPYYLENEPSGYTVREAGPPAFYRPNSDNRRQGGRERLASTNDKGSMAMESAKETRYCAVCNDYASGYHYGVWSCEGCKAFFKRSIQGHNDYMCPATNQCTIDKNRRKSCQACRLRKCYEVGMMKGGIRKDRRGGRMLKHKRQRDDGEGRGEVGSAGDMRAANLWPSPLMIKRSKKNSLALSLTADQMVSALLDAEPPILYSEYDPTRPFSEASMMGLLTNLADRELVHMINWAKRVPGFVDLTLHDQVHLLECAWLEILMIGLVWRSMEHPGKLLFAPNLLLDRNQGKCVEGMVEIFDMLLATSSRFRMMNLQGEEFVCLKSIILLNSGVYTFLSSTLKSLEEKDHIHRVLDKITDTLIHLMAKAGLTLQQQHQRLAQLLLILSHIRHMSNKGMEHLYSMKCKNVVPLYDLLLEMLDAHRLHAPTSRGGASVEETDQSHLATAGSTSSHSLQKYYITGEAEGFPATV
# Chain of Androgen receptor (Homo sapiens) (P10275 whole entry, looked up): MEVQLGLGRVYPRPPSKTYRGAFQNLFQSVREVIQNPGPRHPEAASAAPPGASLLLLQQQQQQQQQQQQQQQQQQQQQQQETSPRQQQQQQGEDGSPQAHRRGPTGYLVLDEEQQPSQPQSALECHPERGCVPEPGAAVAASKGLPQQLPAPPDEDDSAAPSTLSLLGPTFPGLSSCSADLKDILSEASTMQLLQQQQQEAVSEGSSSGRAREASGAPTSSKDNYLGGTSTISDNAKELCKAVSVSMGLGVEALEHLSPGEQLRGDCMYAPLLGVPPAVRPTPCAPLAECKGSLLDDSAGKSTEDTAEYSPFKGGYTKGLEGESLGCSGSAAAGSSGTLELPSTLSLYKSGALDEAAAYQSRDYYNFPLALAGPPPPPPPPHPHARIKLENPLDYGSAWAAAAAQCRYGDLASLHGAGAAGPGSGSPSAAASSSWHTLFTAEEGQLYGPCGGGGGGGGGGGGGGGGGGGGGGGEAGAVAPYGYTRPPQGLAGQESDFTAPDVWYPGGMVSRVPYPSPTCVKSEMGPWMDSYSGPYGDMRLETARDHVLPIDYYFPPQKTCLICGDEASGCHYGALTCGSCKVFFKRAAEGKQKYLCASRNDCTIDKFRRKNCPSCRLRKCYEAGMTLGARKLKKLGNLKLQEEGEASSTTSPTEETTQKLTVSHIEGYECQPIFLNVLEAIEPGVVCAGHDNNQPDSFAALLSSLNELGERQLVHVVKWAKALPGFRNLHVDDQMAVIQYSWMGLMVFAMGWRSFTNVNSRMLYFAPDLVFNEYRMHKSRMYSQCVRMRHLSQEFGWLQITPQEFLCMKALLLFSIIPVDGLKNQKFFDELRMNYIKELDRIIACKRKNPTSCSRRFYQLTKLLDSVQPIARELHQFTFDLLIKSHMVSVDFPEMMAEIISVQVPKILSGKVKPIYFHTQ
# Chain of Estrogen receptor beta (Homo sapiens) (Q92731 whole entry, looked up): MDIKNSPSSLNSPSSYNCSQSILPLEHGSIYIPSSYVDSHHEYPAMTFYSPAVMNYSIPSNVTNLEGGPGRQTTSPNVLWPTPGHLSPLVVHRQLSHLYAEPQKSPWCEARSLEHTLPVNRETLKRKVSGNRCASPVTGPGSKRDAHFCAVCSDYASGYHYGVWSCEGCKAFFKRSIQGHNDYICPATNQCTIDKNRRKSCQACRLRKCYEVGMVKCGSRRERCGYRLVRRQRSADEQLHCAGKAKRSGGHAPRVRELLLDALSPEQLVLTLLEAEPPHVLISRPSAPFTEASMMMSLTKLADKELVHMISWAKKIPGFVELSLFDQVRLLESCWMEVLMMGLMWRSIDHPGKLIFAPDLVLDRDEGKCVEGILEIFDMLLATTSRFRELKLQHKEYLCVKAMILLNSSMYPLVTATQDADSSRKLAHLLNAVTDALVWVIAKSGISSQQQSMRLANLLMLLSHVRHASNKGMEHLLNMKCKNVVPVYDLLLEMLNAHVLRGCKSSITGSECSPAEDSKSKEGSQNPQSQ
# Chain of Thyrotropin receptor (Homo sapiens) (P16473 whole entry, looked up): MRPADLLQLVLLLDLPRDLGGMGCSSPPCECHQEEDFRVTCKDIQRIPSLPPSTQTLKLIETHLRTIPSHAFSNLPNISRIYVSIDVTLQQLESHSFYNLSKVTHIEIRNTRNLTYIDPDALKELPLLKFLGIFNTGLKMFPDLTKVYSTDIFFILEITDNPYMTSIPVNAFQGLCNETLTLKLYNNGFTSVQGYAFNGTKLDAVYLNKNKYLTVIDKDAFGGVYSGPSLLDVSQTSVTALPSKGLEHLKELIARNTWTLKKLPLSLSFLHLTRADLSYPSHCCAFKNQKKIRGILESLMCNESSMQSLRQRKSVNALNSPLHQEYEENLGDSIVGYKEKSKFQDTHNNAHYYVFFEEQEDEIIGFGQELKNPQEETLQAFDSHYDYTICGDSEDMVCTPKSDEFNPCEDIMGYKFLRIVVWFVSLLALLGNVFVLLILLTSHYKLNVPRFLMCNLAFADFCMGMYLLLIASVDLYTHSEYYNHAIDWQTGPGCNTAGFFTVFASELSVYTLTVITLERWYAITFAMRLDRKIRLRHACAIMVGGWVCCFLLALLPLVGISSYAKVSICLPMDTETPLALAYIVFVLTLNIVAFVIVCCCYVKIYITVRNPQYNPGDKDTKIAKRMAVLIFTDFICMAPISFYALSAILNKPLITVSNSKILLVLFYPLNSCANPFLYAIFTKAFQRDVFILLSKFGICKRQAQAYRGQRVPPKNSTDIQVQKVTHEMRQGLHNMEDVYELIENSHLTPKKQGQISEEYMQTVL
smiles,measurement,setting,value
CC(C)CC=O,Potency,[1],inactive
same,Potency,[2],inactive
same,Potency,[3],inactive
same,Potency,[4],inactive
same,Potency,[5],inactive
same,Potency,[6],inactive
same,Potency,[7],inactive
same,Potency,[8],inactive
CCN1CCC[C@H]1CNC(=O)c1c(OC)ccc(Br)c1OC,Potency,[1],inactive
same,Potency,[2],inactive
same,Potency,[3],inactive
same,Potency,[4],inactive
same,Potency,[6],inactive
same,Potency,[7],inactive
same,Potency,[9],inactive
same,Potency,[8],inactive
CCOC(=O)CC(=O)c1cc(F)c(Cl)nc1Cl,Potency,[1],inactive
same,Potency,[2],inactive
same,Potency,[3],inactive
same,Potency,[4],inactive
same,Potency,[5],inactive
same,Potency,[6],inactive
same,Potency,[8],inactive
OCCC1CCCCN1 (stereo not drawn),Potency,[1],inactive
same,Potency,[2],inactive
same,Potency,[3],inactive
same,Potency,[4],inactive
same,Potency,[5],inactive
same,Potency,[6],inactive
same,Potency,[7],inactive
same,Potency,[9],inactive
same,Potency,[8],inactive
C=CCCCCCC,Potency,[1],inactive
same,Potency,[2],inactive
same,Potency,[3],inactive
same,Potency,[4],inactive
same,Potency,[5],inactive
same,Potency,[6],inactive
same,Potency,[7],inactive
same,Potency,[9],inactive
same,Potency,[8],inactive
CC(=O)NCCCS(=O)(=O)O,Potency,[1],inactive
same,Potency,[2],inactive
same,Potency,[3],inactive
same,Potency,[4],inactive
same,Potency,[5],inactive
same,Potency,[6],inactive
same,Potency,[7],inactive
same,Potency,[9],inactive
same,Potency,[8],inactive
COC(=O)C(C)=O,Potency,[1],inactive
same,Potency,[2],inactive
same,Potency,[3],inactive
same,Potency,[4],inactive
same,Potency,[5],inactive
same,Potency,[6],inactive
same,Potency,[7],inactive
same,Potency,[9],inactive
same,Potency,[8],inactive
OC(CCN1CCCCC1)(c1ccccc1)C1CCCCC1 (stereo not drawn),Potency,[1],inactive
same,Potency,[2],inactive
same,Potency,[3],inactive
same,Potency,[4],inactive
same,Potency,[5],inactive
same,Potency,[6],inactive
same,Potency,[7],inactive
same,Potency,[8],inactive
Nc1ccc(C(=O)N2CC3CC(CN(Cc4ccccc4)C3)C2)cc1,Potency,[1],inactive
same,Potency,[2],inactive
same,Potency,[3],inactive
same,Potency,[5],inactive
same,Potency,[6],inactive
same,Potency,[7],inactive
same,Potency,[9],inactive
same,Potency,[8],inactive
O=C(Cl)c1ccc([N+](=O)[O-])cc1,Potency,[1],inactive
same,Potency,[2],inactive
same,Potency,[3],inactive
same,Potency,[4],inactive
same,Potency,[10],inactive
same,Potency,[6],inactive
same,Potency,[7],inactive
same,Potency,[9],inactive
same,Potency,[8],inactive
CCCCOC(O)CC (stereo not drawn),Potency,[1],inactive
same,Potency,[2],inactive
same,Potency,[3],inactive
same,Potency,[4],inactive
same,Potency,[10],inactive
same,Potency,[5],inactive
same,Potency,[6],inactive
same,Potency,[7],inactive
same,Potency,[8],inactive
CC/C(=C\C(=N/O)C(N)=O)C(C)[N+](=O)[O-] (stereo not drawn),Potency,[1],inactive
same,Potency,[2],inactive
same,Potency,[3],inactive
same,Potency,[4],inactive
same,Potency,[5],inactive
same,Potency,[6],inactive
same,Potency,[7],inactive
same,Potency,[8],inactive
O=C(NN1CCCC1)NS(=O)(=O)c1ccc(Cl)cc1,Potency,[1],inactive
same,Potency,[2],inactive
same,Potency,[3],inactive
same,Potency,[4],inactive
same,Potency,[5],inactive
same,Potency,[6],inactive
same,Potency,[7],inactive
same,Potency,[9],inactive
same,Potency,[8],inactive
c1ccc(OCc2ccc(CCCN3CCOCC3)cc2)cc1,Potency,[1],inactive
same,Potency,[2],inactive
same,Potency,[3],29.8 µM (active)
same,Potency,[4],inactive
same,Potency,[10],inactive
same,Potency,[6],inactive
same,Potency,[7],inactive
same,Potency,[9],inactive
O=C(O)C(c1ccc(Cl)cc1)c1ccc(Cl)cc1,Potency,[1],inactive
same,Potency,[2],inactive
same,Potency,[3],inactive
same,Potency,[4],61.1 µM (active)
same,Potency,[6],inactive
same,Potency,[7],inactive
same,Potency,[9],inactive
same,Potency,[8],inactive
Cc1ccc(C(C)c2ccc(C)c(C)c2)cc1C,Potency,[1],inactive
same,Potency,[2],inactive
same,Potency,[3],inactive
same,Potency,[4],inactive
same,Potency,[5],inactive
same,Potency,[6],inactive
same,Potency,[7],inactive
same,Potency,[8],inactive
O=C(CCN1CCN2CCCC2C1)N1c2ccccc2Sc2ccc(Cl)cc21 (stereo not drawn),activation,[1],-2.5% [at 19 µM]
same,"activity, negative = inhibition",[2],-12.6% [at 19 µM]
same,"activity change, negative = cytotoxicity",[3],-7.38% [at 19 µM]
same,"activity change, negative = cytotoxicity",[4],-14.2% [at 19 µM]
same,activation,[10],-1.48% [at 19 µM]
same,"activity change, negative = cytotoxicity",[5],-9.75% [at 19 µM]
same,activation,[6],-1.43% [at 19 µM]
CC(=O)CC(=O)c1ccccc1,Potency,[1],inactive
same,Potency,[2],inactive
same,Potency,[3],inactive
same,Potency,[4],inactive
same,Potency,[5],inactive
same,Potency,[6],inactive
same,Potency,[7],inactive
same,Potency,[8],inactive
COCCOCCOCCOCCOC,Potency,[1],inactive
same,Potency,[2],inactive
same,Potency,[3],inactive
same,Potency,[10],inactive
same,Potency,[6],inactive
same,Potency,[7],inactive
same,Potency,[9],inactive
same,Potency,[8],inactive
CCCC(C)C,Potency,[1],inactive
same,Potency,[2],inactive
same,Potency,[3],inactive
same,Potency,[4],61.8 µM (active)
same,Potency,[5],inactive
same,Potency,[6],inactive
same,Potency,[7],inactive
same,Potency,[9],inactive
same,Potency,[8],inactive
CC(C)c1cccc(C(C)C)c1NC(=O)NS(=O)(=O)c1cc(C(C)(C)O)co1,Potency,[1],inactive
same,Potency,[2],inactive
same,Potency,[3],inactive
same,Potency,[4],inactive
same,Potency,[7],inactive
same,Potency,[8],inactive
CC[C@H](C)[C@H](N)C(=O)O,Potency,[1],inactive
same,Potency,[2],inactive
same,Potency,[3],inactive
same,Potency,[4],inactive
same,Potency,[5],inactive
same,Potency,[6],inactive
same,Potency,[7],inactive
same,Potency,[9],inactive
same,Potency,[8],inactive
Cc1ccccn1,Potency,[1],inactive
same,Potency,[2],inactive
same,Potency,[3],inactive
same,Potency,[4],inactive
same,Potency,[5],inactive
same,Potency,[8],inactive
Cc1ncsc1CCO,Potency,[1],inactive
same,Potency,[2],inactive
same,Potency,[3],inactive
same,Potency,[4],inactive
same,Potency,[5],inactive
same,Potency,[6],inactive
same,Potency,[9],inactive
same,Potency,[8],inactive
C=Cc1c(C)c2cc3[nH]c(cc4nc(cc5nc(cc1[nH]2)C(C)=C5CCC(=O)O)C(CCC(=O)O)=C4C)c(C)c3C=C,Potency,[1],inactive
same,Potency,[2],inactive
same,Potency,[3],21.1 µM (active)
same,Potency,[4],inactive
same,Potency,[5],inactive
same,Potency,[6],inactive
same,Potency,[7],inactive
same,Potency,[9],inactive
same,Potency,[8],26.6 µM (active)
CC(=O)O[C@@H]1C(=O)O[C@@H]2[C@H]1OC(=O)[C@@H]2OC(C)=O,Potency,[1],inactive
same,Potency,[2],inactive
same,Potency,[3],inactive
same,Potency,[4],inactive
same,Potency,[5],inactive
same,Potency,[6],inactive
same,Potency,[7],inactive
same,Potency,[9],inactive
same,Potency,[8],inactive
